The AC50 is the concentration at which the activity in the assay is half-maximal.

Results filed as inconclusive are left out. Active and inactive are the calls of the source. Rule for the calls: active = hit-call score of the fitted dose curve at least 0.9, where 1 is the maximum; inconclusive = response in the unintended direction; inactive = score below 0.9.

Among the data in PubChem BioAssay (EPA / NIEHS) are outcome and AC50 values, retold here.

human Thyroid Receptor Alpha (TRa), THRA (gene 7067), sequence (P10827 whole entry, looked up): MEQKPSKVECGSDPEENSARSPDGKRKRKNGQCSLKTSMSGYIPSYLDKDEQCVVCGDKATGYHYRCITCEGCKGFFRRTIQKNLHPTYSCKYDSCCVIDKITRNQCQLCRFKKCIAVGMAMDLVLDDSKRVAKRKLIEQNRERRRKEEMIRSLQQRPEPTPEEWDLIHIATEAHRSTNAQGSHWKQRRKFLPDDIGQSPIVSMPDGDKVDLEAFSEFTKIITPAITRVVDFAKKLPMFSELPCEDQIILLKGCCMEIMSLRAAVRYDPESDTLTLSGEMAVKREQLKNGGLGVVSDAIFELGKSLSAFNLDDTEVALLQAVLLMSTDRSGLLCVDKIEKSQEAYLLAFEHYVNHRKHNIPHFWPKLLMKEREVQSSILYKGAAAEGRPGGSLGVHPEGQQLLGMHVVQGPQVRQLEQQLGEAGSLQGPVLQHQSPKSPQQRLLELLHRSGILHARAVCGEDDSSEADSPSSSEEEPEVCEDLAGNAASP

The experiment concerns the target human Thyroid Receptor Alpha (TRa), THRA (gene 7067) (UniProt P10827). As to the kind of experiment: NVS_NR_hTRa_Antagonist: NovaScreen (NVS) Nuclear Receptor Binding Assay for human Thyroid Receptor Alpha Antagonism (TRa) (AID 2283362). As to the method:
NVS_NR_hTRa_Antagonist is a biochemical, single-readout assay that uses extracted gene-proteins in a cell-free assay. Measurements were taken 1 hour after chemical dosing in a 384-well plate.NVS_NR_hTRa_Antagonist is one of one assay component(s) measured or calculated from the NVS_NR_hTRa_Antagonist assay. It is designed to make measurements of enzyme-linked immunosorbent assay, a form of binding reporter, as detected with chemiluminescence signals by AlphaLISA immunoassay technology.Data from the assay component NVS_NR_hTRa_Antagonist was analyzed into 1 assay endpoint. This assay endpoint, NVS_NR_hTRa_Antagonist, was analyzed in the positive analysis fitting direction relative to DMSO as the negative control and baseline of activity. Using a type of binding reporter, loss-of-signal activity can be used to understand changes in the binding as they relate to the gene THRA. Furthermore, this assay endpoint can be referred to as a primary readout, because the performed assay has only produced 1 assay endpoint. To generalize the intended target to other relatable targets, this assay endpoint is annotated to the nuclear receptor intended target family, where the subfamily is non-steroidal.
Binding assays used specific radioligands (tritiated, iodinated) with non-radioactive competitive displacement ligands in agonist or antagonist protocols (as indicated) and various reference compounds and inhibitors to titrate specific binding to receptors and transporters. Most enzyme assays (CYPs, kinases, phosphatases, proteases, HDACs) used recombinant protein and specific substrates (fluorescence mostly, some colorimetric and radioactive) and inhibitors, followed by a biochemical separation of substrate and product. All assays for the biochemical HTS were initially run in duplicate at a single concentration (10 uM for CYP450 assays and 25 uM for all others). […] Each assay was run with positive and negative controls, and concurrent controls on every plate. The follow-up (secondary) screen tested active chemical-pairs in concentration series, as well as a few additional assays not tested in the primary screen, some selected negative inactives, and several cases re-run in the concentration series for confirmatory purposes.
As to `CCOC(=O)C(C)(C)Oc1ccc(Cl)cc1`, the compound was called inactive. Regarding `Cc1c(C(=O)O)c(O)cc2c1C(=O)c1c(O)c([C@@H]3O[C@H](CO)[C@@H](O)[C@H](O)[C@H]3O)c(O)c(O)c1C2=O`, the AC50 is 17.3 µM (active). On to `CCCCOC(=O)CCCCCCCCC(=O)OCCCC`, for which the compound was classed as inactive. With `Nc1ccc2c(c1)C(=O)c1ccccc1C2=O`, the compound was classed as inactive. On to `Oc1ccc2ccccc2c1N=Nc1ccccc1`, for which the compound was classed as inactive. Turning to `Cc1nc(-c2ccc3c(c2)CCN(CCC2CCC(NC(=O)/C=C/c4ccc(F)cc4)CC2)CC3)no1` (stereo not given), the result was inactive.

`Cc1ccc2ncccc2c1`: the result was inactive. Consider `CCOc1ccc2c(c1)C(C)=CC(C)(C)N2`, for which the compound was classed as inactive.

On to `CC1(C)CC(N=C=O)CC(C)(CN=C=O)C1` (stereo not given), for which the compound was classed as inactive. Take `Cc1cc(NC(=O)C(=O)O)cc(C)c1Oc1ccc(O)c2c1CCC2`: the compound was classed as inactive.
